In all, about 39,000 compounds went through this assay and about 3,300 (8.5%) were called active. For the sample, actives were picked, then their nearest neighbours and some compounds at random.

The assay deals with HepG2. The assay can be described thus: cytotoxicity call (relative viability < 0.9). The note with it: 10 µM.
In the case of `Cc1ccnc([C@@H](N)C2CC2)c1`, the cytotoxicity call was “inactive”.

Take `Cc1ccc(S(=O)(=O)Nc2ccc3c(c2)C(=O)N([C@@H](C)CO)C[C@@H](C)[C@H](CN(C)C(=O)Nc2ccc4c(c2)OCO4)OCCCC[C@@H](C)O3)cc1`: the cytotoxicity call is “inactive”.

As to `CC(C)NC(=O)Nc1ccc2c(c1)C(=O)N([C@H](C)CO)C[C@@H](C)[C@H](CN(C)Cc1ccc(Oc3ccccc3)cc1)O2`, the cytotoxicity call is “inactive”.

For the compound `COc1ccc([Si](C)(C)[C@@H]2[C@@H](CC(=O)N3CCC[C@H]3CO)O[C@]3(C(=O)N(Cc4ccc(N5C(=O)c6cccc7cccc5c67)cc4)c4ccccc43)[C@H]2C)cc1`, the cytotoxicity call was “inactive”.

As to `CN(C)CC(=O)N[C@@H]1C=C[C@@H](CC(=O)NCCN2CCCCC2)O[C@H]1CO`, the cytotoxicity call was “inactive”.

For `COCC(=O)Nc1ccc2c(c1)C(=O)N(C)C[C@@H](OC)[C@H](C)CN(Cc1ccccc1OC)[C@H](C)CO2`, the cytotoxicity call is “inactive”.

Regarding `COc1ccc(NC(=O)Nc2cccc3c2O[C@@H](CN(C)Cc2ccc(Cl)c(Cl)c2)[C@@H](C)CN([C@H](C)CO)C3=O)cc1`, the cytotoxicity call is “active”.

In the case of `CCO[C@@H]1OC(C(=O)N2CCCCCCC2)=C[C@H](c2coc3ccccc3c2=O)[C@H]1CCCOC(=O)NCCCCCC(=O)NO`, the cytotoxicity call is “inactive”.

In the case of `CC(C)CC#Cc1ccc2c(c1)O[C@H](CN(C)Cc1cncnc1)[C@@H](C)CN([C@@H](C)CO)S2(=O)=O`, the cytotoxicity call is “inactive”.

As for `CC(C)NC(=O)Nc1cccc2c1O[C@@H](CN(C)S(=O)(=O)c1cn(C)cn1)[C@@H](C)CN([C@H](C)CO)C2=O`, the cytotoxicity call was “inactive”.

On to `C[C@H](CO)N1C[C@H](C)[C@@H](CN(C)S(=O)(=O)c2cn(C)cn2)Oc2ccc(NC(=O)c3ccncc3)cc2C1=O`, for which the cytotoxicity call is “inactive”.

With `C[C@@H]1CN([C@H](C)CO)C(=O)c2cc(NC(=O)Nc3ccc4c(c3)OCO4)ccc2O[C@@H]1CN(C)S(C)(=O)=O`, the cytotoxicity call was “inactive”.

In the case of `C[C@@H]1CCCCO[C@@H](CN(C)C)[C@H](C)CN([C@@H](C)CO)C(=O)c2cc(NC(=O)Nc3cccc4ccccc34)ccc2O1`, the cytotoxicity call was “inactive”.

In the case of `CNC[C@@H]1OCCCC[C@H](C)Oc2ccc(NC(=O)Nc3ccc(C(F)(F)F)cc3)cc2C(=O)N([C@@H](C)CO)C[C@@H]1C`, the cytotoxicity call is “inactive”.

Consider `Cc1cc(C(=O)Nc2cccc3c2O[C@@H](CN(C)S(=O)(=O)c2ccc(Cl)cc2)[C@H](C)CN([C@@H](C)CO)C3=O)n(C)n1`, for which the cytotoxicity call is “inactive”.

On to `C[C@@H](O)c1nnc(N)[nH]1`, for which the cytotoxicity call is “inactive”.

With `C[C@@H]1CN([C@H](C)CO)C(=O)Cc2cc(NC(=O)Nc3ccc(C(F)(F)F)cc3)ccc2O[C@H]1CN(C)Cc1ccc(-c2ccccc2)cc1`, the cytotoxicity call was “active”.

For the compound `C[C@@H]1CN([C@H](C)CO)C(=O)Cc2cc(NC(=O)Nc3ccc(C(F)(F)F)cc3)ccc2O[C@@H]1CN(C)C(=O)Nc1ccc2c(c1)OCO2`, the cytotoxicity call is “active”.

Take `C[C@@H]1CN([C@@H](C)CO)C(=O)c2cc(NC(=O)Nc3ccccc3)ccc2O[C@@H](C)C/C=C\CO[C@H]1CN(C)S(=O)(=O)c1ccc(F)cc1`: the cytotoxicity call is “inactive”.

Consider `COc1ccc(C#Cc2ccc3c(c2)O[C@H](CN(C)S(=O)(=O)c2ccccc2F)[C@@H](C)CN([C@@H](C)CO)S3(=O)=O)cc1`, for which the cytotoxicity call was “inactive”.

Consider `C[C@@H]1CN([C@H](C)CO)C(=O)c2cc(NC(=O)Cn3cnnn3)ccc2O[C@@H]1CN(C)Cc1ccc(C(=O)O)cc1`, for which the cytotoxicity call was “inactive”.

For the compound `CNC[C@H]1OCCCC[C@H](C)Oc2ccc(NC(=O)c3ccncc3)cc2C(=O)N([C@H](C)CO)C[C@@H]1C`, the cytotoxicity call was “inactive”.

On to `CC(C)NC(=O)Nc1ccc2c(c1)C(=O)N([C@H](C)CO)C[C@H](C)[C@@H](CN(C)Cc1ccc(Cl)c(Cl)c1)OCCCC[C@H](C)O2`, for which the cytotoxicity call is “inactive”.

Turning to `C[C@@H]1CN([C@H](C)CO)C(=O)c2cc(NC(=O)C3CCCCC3)ccc2O[C@@H](C)CCCCO[C@@H]1CN(C)S(=O)(=O)c1ccc(F)cc1`, the cytotoxicity call is “inactive”.

Regarding `C[C@@H]1CCCCO[C@H](CN(C)S(=O)(=O)c2ccc(F)cc2)[C@@H](C)CN([C@H](C)CO)C(=O)c2cc(NC(=O)Nc3ccc(F)cc3)ccc2O1`, the cytotoxicity call is “inactive”.

Consider `C[C@@H]1CCCCO[C@@H](CN(C)Cc2ccc3c(c2)OCO3)[C@H](C)CN([C@@H](C)CO)C(=O)c2cc(NS(=O)(=O)c3ccc(F)cc3)ccc2O1`, for which the cytotoxicity call is “inactive”.

As to `C[C@@H]1CN([C@@H](C)CO)C(=O)c2cc(NC(=O)Nc3ccc(C(F)(F)F)cc3)ccc2O[C@@H](C)CCCCO[C@@H]1CN(C)S(=O)(=O)c1cccs1`, the cytotoxicity call was “inactive”.

Take `Cc1ccc(S(=O)(=O)Nc2ccc3c(c2)C(=O)N([C@H](C)CO)C[C@H](C)[C@H](CN(C)S(=O)(=O)c2ccc(Cl)cc2)OCCCC[C@H](C)O3)cc1`: the cytotoxicity call is “inactive”.

On to `COc1ccccc1NC(=O)N(C)C[C@H]1Oc2cc(Br)ccc2S(=O)(=O)N([C@@H](C)CO)C[C@H]1C`, for which the cytotoxicity call was “inactive”.

Regarding `COc1cc(Nc2c(C#N)cnc3cc(OCCCN4CCN(C)CC4)c(OC)cc23)c(Cl)cc1Cl`, the cytotoxicity call was “active”.

For the compound `Cc1ccc(S(=O)(=O)N(C)C[C@H]2Oc3ccc(NS(=O)(=O)c4cn(C)cn4)cc3C(=O)N([C@H](C)CO)C[C@H]2C)cc1`, the cytotoxicity call was “inactive”.

In the case of `COCC(=O)N1C[C@H](C)[C@@H](OC)CN(C)C(=O)c2ccc(NC(=O)Nc3ccccc3)cc2OC[C@H]1C`, the cytotoxicity call is “inactive”.

Take `COc1ccc(S(=O)(=O)Nc2ccc3c(c2)CC(=O)N([C@@H](C)CO)C[C@@H](C)[C@@H](CN(C)CC2CC2)O3)cc1`: the cytotoxicity call was “inactive”.

Turning to `COc1ccc(NC(=O)N2C[C@@H](O)COC[C@@H]3O[C@@H](CC(=O)NCc4ccccc4OC)CC[C@H]32)cc1`, the cytotoxicity call was “inactive”.

`COc1ccc(-c2cnc3c(c2)C(=O)N([C@@H](C)CO)C[C@H](C)[C@@H](CN(C)C(=O)C2CCOCC2)O3)cc1`: the cytotoxicity call was “inactive”.

Take `C[C@H](CO)N1C[C@H](C)[C@H](CN(C)C(=O)Nc2cccc3ccccc23)Oc2ccc(NC(=O)Nc3ccc4c(c3)OCO4)cc2C1=O`: the cytotoxicity call was “inactive”.

Take `C[C@@H]1CN([C@@H](C)CO)C(=O)c2cccc(NS(=O)(=O)c3cn(C)cn3)c2O[C@@H]1CN(C)Cc1ccccc1`: the cytotoxicity call is “inactive”.

As for `NCc1cccc2nsnc12`, the cytotoxicity call was “inactive”.

As for `C[C@@H]1CN([C@@H](C)CO)C(=O)Cc2cc(NC(=O)C3CCCCC3)ccc2O[C@@H]1CN(C)Cc1ccc(C(F)(F)F)cc1`, the cytotoxicity call is “active”.

For the compound `C[C@H](NC(=O)C[C@H]1CC[C@@H](NC(=O)CN2CCOCC2)[C@@H](CO)O1)c1ccccc1`, the cytotoxicity call was “inactive”.

As to `O=C(C[C@@H]1CC[C@H]2[C@@H](COC[C@H](O)CN2C(=O)Nc2cccc(F)c2)O1)NCCCN1CCOCC1`, the cytotoxicity call is “inactive”.

As for `C[C@H]1CN([C@@H](C)CO)C(=O)Cc2cc(NC(=O)Nc3ccc(F)cc3)ccc2O[C@@H]1CN(C)CC1CCCCC1`, the cytotoxicity call is “active”.

Consider `OC[C@@H](O)[C@@H](O)CO`, for which the cytotoxicity call is “inactive”.

Regarding `Cc1ccccc1OC[C@@H](O)CO`, the cytotoxicity call is “inactive”.

Regarding `C[C@H]1CCCCO[C@H](CN(C)CC2CC2)[C@@H](C)CN([C@@H](C)CO)C(=O)c2cc(NC(=O)CCC(F)(F)F)ccc2O1`, the cytotoxicity call is “inactive”.

Regarding `O=C(C[C@@H]1CC[C@@H]2[C@H](COC[C@@H](O)CN2S(=O)(=O)c2cccc(Cl)c2)O1)NCc1ccc2c(c1)OCO2`, the cytotoxicity call was “inactive”.

In the case of `O=C(C[C@@H]1C=C[C@@H](NC(=O)CN2CCOCC2)[C@@H](CO)O1)NCCc1ccccc1`, the cytotoxicity call was “inactive”.

For the compound `COc1ccc(NC(=O)N(C)C[C@H]2OCCCC[C@H](C)Oc3ccc(NC(=O)Cc4ccccc4)cc3C(=O)N([C@H](C)CO)C[C@H]2C)cc1`, the cytotoxicity call was “inactive”.

As to `C[C@H]1CCCCO[C@H](CN(C)Cc2ccccc2)[C@@H](C)CN([C@@H](C)CO)C(=O)c2cc(NS(=O)(=O)c3cccs3)ccc2O1`, the cytotoxicity call is “inactive”.

Turning to `COc1ccc2[nH]cc(CCNC(C)=O)c2c1`, the cytotoxicity call was “inactive”.

For the compound `CN[C@@H](C)C(=O)N[C@H]1CN(C(=O)CC(C)C)CC[C@H]2CC[C@@H](C(=O)NC(c3ccccc3)c3ccccc3)N2C1=O`, the cytotoxicity call is “active”.

For the compound `C[C@@H]1CCCCO[C@@H](CN(C)C(=O)Nc2ccc(F)cc2)[C@@H](C)CN([C@H](C)CO)C(=O)c2cc(NC(=O)Cc3ccccc3)ccc2O1`, the cytotoxicity call was “inactive”.

With `C[C@H]1CCCCO[C@H](CN(C)Cc2ccc(C(F)(F)F)cc2)[C@@H](C)CN([C@@H](C)CO)C(=O)c2cc(NC(=O)CCC(F)(F)F)ccc2O1`, the cytotoxicity call was “active”.

Consider `C[C@@H]1CN([C@H](C)CO)C(=O)c2cc(NC(=O)c3ccccc3)ccc2O[C@@H](C)CCCCO[C@H]1CN(C)S(=O)(=O)c1ccc(Cl)cc1`, for which the cytotoxicity call is “active”.

As for `C[C@H]1CN([C@@H](C)CO)C(=O)Cc2cc(NS(=O)(=O)c3ccc(F)cc3)ccc2O[C@@H]1CN(C)Cc1ccc(Oc2ccccc2)cc1`, the cytotoxicity call is “inactive”.

`C[C@H](CO)N1C[C@H](C)[C@H](CN(C)Cc2ccc(Cl)c(Cl)c2)Oc2ccc(NC(=O)Nc3ccc4c(c3)OCO4)cc2C1=O`: the cytotoxicity call is “inactive”.

As for `C[C@@H]1CN([C@@H](C)CO)C(=O)c2cc(-c3cncnc3)cnc2O[C@@H]1CN(C)C(=O)Nc1ccc2c(c1)OCO2`, the cytotoxicity call is “inactive”.

On to `C[C@@H]1CN([C@H](C)CO)C(=O)c2cc(NC(=O)Nc3ccc(C(F)(F)F)cc3)ccc2O[C@@H](C)CCCCO[C@@H]1CN(C)Cc1ccncc1`, for which the cytotoxicity call is “active”.

In the case of `C[C@@H]1CCCCO[C@@H](CN(C)C(=O)CCC(F)(F)F)[C@H](C)CN([C@H](C)CO)C(=O)c2cc(NC(=O)C3CCCCC3)ccc2O1`, the cytotoxicity call was “inactive”.

On to `CCN(CC)Cc1ccc(Nc2ccnc3cc(Cl)ccc23)cc1O.Cl.Cl`, for which the cytotoxicity call was “active”.

In the case of `C[C@@H]1CCCCO[C@@H](CN(C)S(=O)(=O)c2ccc(Cl)cc2)[C@@H](C)CN([C@H](C)CO)C(=O)c2cc(NC(=O)Nc3ccc(F)cc3)ccc2O1`, the cytotoxicity call was “inactive”.

Take `CCOC(=O)CCCCCC(=O)Nc1ccc2c(c1)C(=O)N([C@@H](C)CO)C[C@@H](C)[C@H](CN(C)S(=O)(=O)c1cccs1)OCCCC[C@H](C)O2`: the cytotoxicity call is “inactive”.

As for `Cc1cc(C(=O)Nc2cccc3c2O[C@@H](CN(C)C(=O)NC2CCCCC2)[C@H](C)CN([C@H](C)CO)C3=O)n(C)n1`, the cytotoxicity call was “inactive”.

In the case of `O=C(O)CCCN1C(=O)c2cccc3cccc(c23)C1=O`, the cytotoxicity call is “inactive”.

In the case of `C[C@H]1CCCCO[C@H](CN(C)C(=O)C2CCCCC2)[C@@H](C)CN([C@@H](C)CO)C(=O)c2cc(NC(=O)NC3CCCCC3)ccc2O1`, the cytotoxicity call is “inactive”.

In the case of `Cc1ccc(S(=O)(=O)Nc2ccc3c(c2)CC(=O)N([C@H](C)CO)C[C@@H](C)[C@H](CN(C)Cc2ccc(-c4ccccc4)cc2)O3)cc1`, the cytotoxicity call is “active”.

Consider `C[C@H](CO)N1C[C@H](C)[C@@H](CN(C)CC2CCCCC2)OCCCC[C@H](C)Oc2ccc(NC(=O)c3ccncc3)cc2C1=O`, for which the cytotoxicity call was “inactive”.

(Values after the antibiotic and cytotoxicity screens of Wong et al. (2023).)
